In PubChem BioAssay (NCI):
“And” between values parts separate entries of the source, which are not always exact repeats. Equal values may be shown once. About 83,000 compounds went through this panel and 20% of them were active in at least one assay; those are over-represented in the sample as a whole.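 Values shown are percent growth following 48 h exposure of cells in 96-well plates to a single concentration of compound; below 10 was considered active.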 The source made the active and inactive calls.

Tested on: MDA-MB-468 breast
Assay: NCI-60 one-dose screen, 48 h (100 = growth as untreated, 0 = no growth, -100 = all killed)
Conditions: 10 µM unless noted

Structure (SMILES)	growth
N#Cc1ncc(-c2ccc(C(F)(F)F)cc2)c(NC2CCCCCC2)n1	-8.28% (active)
Cc1nc2sc(C(=O)Nc3cccc4ccccc34)c(N)c2cc1C(O)c1ccccc1 (stereo not given)	18.1% (inactive)
COc1cc2ccc(C(C)=O)cc2cc1OC	106% (inactive)
Cc1c(Nc2nnc(SCC(=O)Nc3sc4c(c3C#N)CCCC4)s2)c(=O)n(-c2ccccc2)n1C	107% (inactive)
O=C(NOC(=O)c1ccccc1)c1ccccc1	105% (inactive)
O=c1ccc2cc3ccccc3cc2[nH]1	99% (inactive)
Clc1ccc(Sc2cnc(-c3ccccc3)o2)cc1	111% (inactive)
C=CCn1c(SCC(=O)Nc2cccc(C(=O)/C=C/c3ccccc3Cl)c2)nc2ccccc2c1=O	98.1% (inactive)
Cn1cc(-c2csc(-c3cn(CCCN4CCCCC4)c4ccc(Br)cc34)n2)c2cccnc21	15.2% (inactive)
C=C1C(=O)O[C@H]2[C@H]1CC/C(CNC(=O)c1cccc3ccccc13)=C\CC[C@@]1(C)O[C@@H]21	33.8% (inactive)
Cc1cc(NC(=O)Nc2cccc3ccccc23)no1	107% (inactive)
CCOC(=O)CSc1c(-c2ccccc2)c2cc(Cl)ccc2[nH]c1=O	98% (inactive)
COc1ccc(-c2nn(-c3cccc(Cl)c3)cc2/C=C2\C(=N)N(c3ccccc3)N=C2N)cc1	57.6% (inactive)
CN(Cc1cnc2nc(N)nc(N)c2n1)c1c(Cl)cc(C(=O)NC(CCC(=O)O)C(=O)O)cc1Cl (stereo not given)	15.3% (inactive)
Cc1cc2nc(C(Cl)Cl)nc(-c3cccs3)n2n1	-52% (active)
COc1ccc(C2=C(Br)C(=O)c3nc(C)ccc3C2=O)cc1	87.1% (inactive)
NC(=O)c1c(NC(=O)c2ccc(C3CCCCC3)cc2)sc2c1CCC(=O)C2	-10.3% (active)
O=C(O)Cc1ccccn1	101% (inactive)
NCCOc1ncccc1/C=C1\c2ccccc2-c2ccc([N+](=O)[O-])cc21	-39.2% (active)
CCCNC(=O)Oc1ccc(/C(=C(\C)c2ccccc2)c2ccc(OCCCN(C)C)cc2)cc1	83.4% (inactive)

Structure (SMILES)	growth
O=C(CCCCCCN1CC(=O)N2[C@@H](c3cccc(Br)c3)c3[nH]c4ccccc4c3C[C@H]2C1=O)NO	28.1% (inactive)
CN(C)CCCNc1c2ccc(Cl)cc2nc2c1oc1ccccc12	-49.6% (active)
C=CCN(C)S(=O)(=O)/N=C1\NC(=O)NC1=C(Cl)Cl	28.7% (inactive)
COc1ccc(NC(=O)c2cccc(C3CCc4c(cc(OC)c(OC)c4OC)O3)c2)cc1 (stereo not given)	22% (inactive)
O=C1C=CC(=O)N1CCCCCCCCCCN1C(=O)C=CC1=O	70.9% (inactive)
ClC1=C(Cl)C(Cl)=C(Cl)C1=Cc1ccc(Cl)cc1Cl	-74.9% (active)
Nc1ccc(-c2nnc(SCc3ccc(O)c4ncccc34)n2-c2ccccc2)cc1	9.01% (active)
CC(=S)NC(=O)C(=O)/C=C1/NC(=O)C(=O)S1	102% (inactive)
Cc1cc(Nc2nc(C(=O)Nc3ccccc3)nc3ccccc23)n[nH]1	68.9% (inactive)
Cc1ccc2nc(NC(=O)CSC(=S)N3CCN(c4ccccc4)CC3)sc2c1	101% (inactive)
Cc1ccc2oc(=O)cc(-c3sc(N4CCCCC4)nc3-c3ccccc3)c2c1	102% (inactive)
CC1(C)CC[C@]2(C(=O)O)CC[C@]3(C)C(=CC[C@@H]4[C@@]5(C)C/C(=C/c6ccco6)C(=O)C(C)(C)[C@@H]5CC[C@]43C)[C@@H]2C1	-3.74% [100 µM] (active)
CN(CCCNC(=O)Cc1ccc2ccc3cccc4ccc1c2c34)CCCNc1cc(-c2ccc3ccccc3c2)nc2ccccc12	-78.4% (active)
CC1=C(/C=C/C(C)=C/C=C/C(C)=C/C(=O)O)C(C)(C)CCC1	99.9% (inactive) and 110% (inactive)
N#CSCc1ccc(Cl)c(CSC#N)c1	51.5% (inactive)
Cn1cc(-c2nc(-c3c[nH]c4ncccc34)cs2)c2cc(F)ccc21	-22.6% (active)
N#Cc1cnn2c(-c3ccc(Cl)cc3)nc(NCCc3ccccc3)nc12	110% (inactive)
CS(=O)(=O)c1nccc(-c2c(-c3cccc(OCc4ccc(Cl)c(C(F)(F)F)c4)c3)nc3sccn23)n1	-66.1% (active)
N#C/C(=C\c1ccc(Br)cc1)n1nnc2ccc(F)cc21	-9.09% (active)
Cc1c2c[n+](C(C)C)ccc2c(C)c2c1[nH]c1ccccc12	-37% (active)
